Results: PubChem BioAssay AID1851 (National Center for Advancing Translational Sciences (NCATS), 2009)
“And” between values parts separate entries of the source, which are not always exact repeats. Equal values may be shown once. The whole screen tested about 16,000 compounds, of which about 5,800 (36%) were called active. Roughly 23% stayed inconclusive and do not appear here. The list shows a part of the results. A number with no mark means an inactive call. The call rests on the fitted dose curve; in most records, active means well fitted curve in the direction sought with a large enough effect; inconclusive means small, poorly fitted or top-dose-only effect, or effect the other way; inactive means no such curve, though single readings can be large or run the other way.
On the % scale 0 is the no-effect control and ±100 the full control effect.

The compounds below were run against Cytochrome P450 2C19 (Homo sapiens) (UniProt P33261) (assay: Cytochrome panel assay with activity outcomes). Settings: recombinant CYP, pro-luciferin dealkylation, luminescence, p450-cyp2c19; series mostly up to 57.1 µM.
Cytochrome P450 2C19 (Homo sapiens), sequence (P33261 whole entry, looked up): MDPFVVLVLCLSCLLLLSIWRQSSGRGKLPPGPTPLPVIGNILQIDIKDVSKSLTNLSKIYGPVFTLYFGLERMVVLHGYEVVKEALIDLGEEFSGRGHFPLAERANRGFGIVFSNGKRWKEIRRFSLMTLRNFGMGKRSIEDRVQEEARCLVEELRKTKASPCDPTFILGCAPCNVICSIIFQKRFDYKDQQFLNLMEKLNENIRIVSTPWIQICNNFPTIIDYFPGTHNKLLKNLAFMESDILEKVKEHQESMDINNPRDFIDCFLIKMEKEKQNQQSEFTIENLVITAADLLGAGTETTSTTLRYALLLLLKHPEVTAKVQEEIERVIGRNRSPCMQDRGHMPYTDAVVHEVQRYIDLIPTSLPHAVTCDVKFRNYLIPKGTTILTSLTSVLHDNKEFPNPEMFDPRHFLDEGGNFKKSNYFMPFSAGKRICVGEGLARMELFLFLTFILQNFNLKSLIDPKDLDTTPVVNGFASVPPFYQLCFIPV
`O=C(O)CCCSc1nc2ccccc2s1` showed an activity, negative = inhibition of 20.2% [at 11.4 µM]. For `O=C(NC(=S)Nc1cccc(Cl)c1N1CCCC1)c1ccc(-c2cccc([N+](=O)[O-])c2)o1`, the AC50 was “inactive”. `O=C(O)CC12C[C@H]3C[C@@H](CC(O)(C3)C1)C2` gave an activity, negative = inhibition of 7.05% [at 11.4 µM]. In the case of `COc1ccc(C(=O)OC(C)CN2CCN(C)CC2)cc1OC` (configuration not stated), the AC50 is reported as “inactive”. For `O=C(NCc1ccccc1Cl)C1CCN(S(=O)(=O)N2CCC3(CC2)OCCO3)CC1`, the AC50 was 22.4 µM (active). For `N=c1n(CCN2CCOCC2)c2ccccc2n1CC(=O)c1ccc(Cl)c(Cl)c1`, the AC50 was 6.31 µM (active). For `Cn1c(=O)c(-c2cccs2)nc2cncnc21`, the AC50 was “inactive”. With `CCNc1ncc2nc(-c3ccc(F)cc3)c(=O)n(C[C@H]3CCCO3)c2n1` the AC50 was “inactive”. With `O=C(O)CCCCCCCC(=O)O` the AC50 was “inactive”. With `O=C(O)CCc1ccc(-c2ccccc2)[nH]1` the activity, negative = inhibition was -7.89% [at 11.4 µM]. `Cn1c(=O)c2c(-c3cccc(F)c3)c3c(nc2n(C)c1=O)-c1ccccc1C3O` (configuration not stated) was tested, and the AC50 was “inactive”. With `COc1ccccc1-c1cncnc1NCCc1cnc[nH]1` the AC50 was 0.0794 µM (active). In the case of `Cc1cc(N(CN2CCCC2=O)C(=O)c2ccc(F)cc2)no1`, the AC50 is reported as “inactive”. `O=CN[C@@H](Cc1cnc[nH]1)C(=O)O` showed an activity, negative = inhibition of 6.59% [at 11.4 µM]. With `CC(C)c1ccc(C(=O)CC2(O)C(=O)N(CN3CCOCC3)c3ccccc32)cc1` (configuration not stated) the AC50 was 2.24 µM (active). In the case of `Cc1ccc2[nH]c(=O)c(NC(N)=S)nc2c1`, the AC50 is reported as 20 µM (active). In the case of `COc1ccc2oc(=O)c(NC(=O)C3CCCCC3)cc2c1`, the AC50 is reported as “inactive”. In the case of `Nc1cc(=O)[nH]c(N)n1`, the AC50 is reported as “inactive”. For `N#CCCn1c(=O)c(CCc2ccccc2)nc2cnc(Oc3cccc(Cl)c3)nc21`, the AC50 was 6.31 µM (active). For `N[C@H](C(=O)O)c1ccc(C(=O)O)cc1`, the AC50 was “inactive”. With `COc1ccc(Nc2ncc3c(n2)CC(c2ccc(C)cc2)CC3=O)cc1` (configuration not stated) the AC50 was 8.91 µM (active). For `O=c1sc2ccccc2n1CCCOc1ccccc1`, the AC50 was 1.12 µM (active). `O=C(NC(=S)N(CCCCO)C1CCCCC1)c1sc2ccccc2c1Cl` was tested, and the AC50 was 7.08 µM (active). With `COc1ccccc1CN1CCCC2(CCN(C(=O)c3csnn3)CC2)C1` the AC50 was “inactive”. For `Cc1c(NC(C)C)c(=O)n(-c2ccccc2)n1C`, the AC50 was “inactive”. Compound `Cc1cc(N2CCN(C)CC2)n2nc(-c3ccc(Cl)cc3)nc2n1` has an activity, negative = inhibition of 4.95% [at 11.4 µM]. `O=C1OCCC1Sc1nnnn1-c1ccccc1` (configuration not stated) was tested, and the AC50 was 22.4 µM (active). With `COc1ccc(C(=O)N2CCC[C@@]3(CCN(C(=O)Nc4ccccc4)C3)C2)cc1` the AC50 was “inactive”. With `CCCCOC(=O)Nc1ccc(C)c(Cl)c1` the AC50 was 2 µM (active). With `COc1ccc(-c2ccc3c(n2)CCCN3C[C@H](O)CN2CCCc3nc(-c4ccc(Br)cc4)ccc32)cc1` the activity, negative = inhibition was 0.393% [at 11.4 µM] and -39.5% [at 11.4 µM]. For `NN(CC(=O)O)CC(=O)O`, the activity, negative = inhibition was 14.5% [at 11.4 µM]. With `COC(=O)N1CCC2(CCCN(Cc3ccccc3OC)C2)CC1` the AC50 was “inactive”. For `Cc1nc2c(C(=O)N3CCOCC3)cnn2c(C)c1Cc1ccc(Cl)cc1`, the AC50 was 2.24 µM (active). For `C=CCc1cccc(C2Nc3ccccc3C(=O)N2O)c1O` (configuration not stated), the AC50 was 1.58 µM (active). With `C/C(=N\NC(=O)c1ccncc1)c1ccc2ccccc2c1O` the AC50 was 0.501 µM (active). In the case of `O=C(Nc1nc2ccccc2n1Cc1ccccc1)c1ccc(COc2ccccc2[N+](=O)[O-])o1`, the AC50 is reported as 1.26 µM (active). For `COC(=O)N1CCC2(CC1)CN(C(=O)Nc1cccc(C#N)c1)C2`, the AC50 was “inactive”. `CCN1C(=O)[C@H]2[C@H]3[C@H](O)[C@H](O)C/C(=N/O[C@@H]4O[C@@H](COC(C)=O)[C@@H](OC(C)=O)[C@@H](OC(C)=O)[C@H]4OC(C)=O)[C@H]3CC[C@@H]2C1=O` showed an activity, negative = inhibition of 16.6% [at 11.4 µM]. For `COc1ccc(OC)c2[nH]c(=O)c(CCNC(=O)C3CCCCC3)cc12`, the AC50 was 10 µM (active). `COc1cc(C(=O)Nc2cc(C(F)(F)F)ccc2Cl)cc(OC)c1OC` was tested, and the AC50 was 22.4 µM (active). In the case of `CC(C)(C)NS(=O)(=O)c1ccc(NC(=O)C(Sc2ccccc2)c2ccccc2)cc1` (configuration not stated), the AC50 is reported as 3.55 µM (active). In the case of `COc1ccc(-c2cc(C(F)(F)F)nc(N3CCOCC3)n2)cc1OC`, the AC50 is reported as 2.24 µM (active). `O=C(CCc1nc(-c2ccccc2)c(-c2ccccc2)o1)OCc1ccc(Cl)cc1` was tested, and the AC50 was 6.31 µM (active). In the case of `NC(N)=NC(N)=Nc1cccc(Cl)c1`, the AC50 is reported as “inactive”. With `CN1C(=O)CC[C@@H]1c1cccnc1` the AC50 was “inactive”. In the case of `CSc1nsc(SC)c1NC(=O)OCc1ccccc1`, the AC50 is reported as 0.708 µM (active). With `Cc1ccc(C2=NN(S(C)(=O)=O)C(c3cccs3)C2)cc1` (configuration not stated) the AC50 was 0.447 µM (active). For `O=C(CN1C(=O)c2ccccc2C1=O)NCC(=O)OCC(=O)c1ccc(Br)cc1`, the AC50 was “inactive”. For `Cc1cc(Br)ccc1NCc1ccccn1`, the AC50 was 0.251 µM (active). In the case of `CC(C)(C)NS(=O)(=O)c1ccc(NS(=O)(=O)c2ccc(F)cc2)cc1`, the AC50 is reported as “inactive”. With `CCN(CC(=O)Nc1ccc([N+](=O)[O-])cc1OC)c1ccccc1` the AC50 was 5.62 µM (active). In the case of `N#C/C(=C\c1cn[nH]c1-c1ccccc1)C(=O)NC1CCCCCC1`, the AC50 is reported as 17.8 µM (active). `CN(CCOc1ccc(C[C@H](Nc2ccccc2C(=O)c2ccccc2)C(=O)O)cc1)c1ccccn1` was tested, and the AC50 was 3.98 µM (active). With `O=C(Nc1ccc(N2CCCCC2)cc1)c1cncc(Br)c1` the AC50 was 17.8 µM (active). `O=C(Nc1ccccc1)N1CCC2(CCNCC2)CC1` was tested, and the AC50 was “inactive”. In the case of `O=C(Nc1ccnc(-c2cccnc2)n1)c1cccc(Cl)c1Cl`, the AC50 is reported as 2.82 µM (active). `Cc1ccccc1CSc1nccn1-c1ccccc1` was tested, and the AC50 was 0.631 µM (active). `CO/N=C(\C(=O)N[C@@H]1C(=O)N2C(C(=O)O)=C(COC(C)=O)CS[C@@H]12)c1csc(N)n1` showed an activity, negative = inhibition of -19% [at 25.6 µM]. In the case of `Cc1ccc(NC(=O)c2cc([N+](=O)[O-])ccc2NCc2cccnc2)cc1Cl`, the AC50 is reported as 0.0794 µM (active). With `CC(C/C=N/NC(=O)COc1cc(Cl)ccc1Cl)c1ccccc1` (configuration not stated) the AC50 was 0.447 µM (active). In the case of `CCn1c(CC(C)C)n[nH]c1=S`, the AC50 is reported as “inactive”. In the case of `CCOC(=O)CNS(=O)(=O)c1cc(-c2nn(C)c(=O)c3ccccc23)ccc1C`, the AC50 is reported as 3.16 µM (active).
